From PubChem BioAssay
TWEAK-Fn14 inh = inhibitors of TWEAK-Fn14 signaling, primary screen, luciferase reporter cells, uHTS; inhibition, % at 10 µM; 360,000 compounds, 2% hits; TWEAK-stimulated Fn14 reporter cells, luciferase luminescence, 8 h; AID 1159606, 2016; in the data active = inhibition above about 50%
CF NFkB block = inhibitors of PAF-induced NF-kB signaling, primary screen, cell-based, GFP fluorescence, uHTS; AID 588850, 2011; inhibition, % at 5 µM; KKLEB NF-kB-GFP reporter, GFP fluorescence overnight; 360,000 compounds, 0.86% hits;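 active = at least 50% inhibition at 5 µM, scaled per plate between neutral and stimulator controls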;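 also: PAF is a Pseudomonas aeruginosa culture filtrate used as stimulus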
TROY signal inh = inhibitors of TROY-driven NF-kB signaling, primary screen, Q293 LMP1-TROYcd cells, NF-kB luciferase, uHTS; inhibition, % at 10 µM; Q293 LMP1-TROYcd NF-kB luciferase reporter, 4 h; 360,000 compounds, 0.98% hits;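 active = compounds whose plate-normalised and pattern-corrected inhibition of the luciferase reporter signal at the single screening dose is 50% or more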
Peg3 prom inh = Peg3 promoter-driven luciferase inhibitors, primary screen, cell-based, HeLa, luciferase luminescence; HeLa PEG-Prom luciferase reporter, overnight; inhibition, % at 20 µM; 360,000 compounds, 1.7% hits;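 active = inhibition of at least 50% at 20 µM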
KKLEB tox = cytotoxicity in KKLEB CF airway cells, primary screen, cytotoxicity control for CF NF-kB inhibitor project, cell-based, uHTS, fluorescence assay plates; 360,000 compounds, 0.36% hits; AID 602141, 2011; KKLEB CF airway cells viability, ATPlite luminescence, overnight; stronger effect = lower value; cells stimulated with P. aeruginosa culture filtrate; activity change (cytotoxicity), % at 5 µM;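 active = corrected activity change at or below -50% at 5 µM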
HIF-2a inh = HIF-2a reporter inhibitors, primary screen, luminescence, 786-0 RCC cells; 786-0 RCC cells HIF-2a reporter, luciferase luminescence, overnight; inhibition, % at 18.8 µM; 360,000 compounds, 0.72% hits; AID 624352, 2012;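 active = inhibition of the luminescence signal of 40% or more relative to plate controls, in a single-dose primary screen at 18.75 µM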
Mdm2-MdmX confirm = retested Mdm2-MdmX interaction blockers, confirmation, cell-based, luminescence, single concentration, set 2. AID 504601, 2011. inhibition, % at 8 µM. 740 compounds, 99% hits. SaOS-2 split-luciferase Mdm2/MdmX complementation. shares compounds with HIF-2a inh;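 active = mean inhibition of the luminescence signal across two replicates at or above 26 percent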
Target sequence (O15151 whole entry, looked up): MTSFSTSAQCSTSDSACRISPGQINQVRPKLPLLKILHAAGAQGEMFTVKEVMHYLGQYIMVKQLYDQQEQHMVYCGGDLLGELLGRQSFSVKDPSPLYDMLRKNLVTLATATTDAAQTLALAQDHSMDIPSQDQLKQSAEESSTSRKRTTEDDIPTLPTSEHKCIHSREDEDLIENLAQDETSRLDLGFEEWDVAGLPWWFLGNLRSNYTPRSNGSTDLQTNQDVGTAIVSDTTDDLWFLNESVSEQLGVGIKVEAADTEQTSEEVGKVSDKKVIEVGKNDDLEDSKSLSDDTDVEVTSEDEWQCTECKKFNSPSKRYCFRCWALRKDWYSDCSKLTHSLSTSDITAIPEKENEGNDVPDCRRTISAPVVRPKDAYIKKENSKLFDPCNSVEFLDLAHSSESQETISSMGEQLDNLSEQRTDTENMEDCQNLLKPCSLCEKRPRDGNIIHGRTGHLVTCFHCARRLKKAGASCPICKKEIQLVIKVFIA
Target sequence (Q00987 whole entry, looked up): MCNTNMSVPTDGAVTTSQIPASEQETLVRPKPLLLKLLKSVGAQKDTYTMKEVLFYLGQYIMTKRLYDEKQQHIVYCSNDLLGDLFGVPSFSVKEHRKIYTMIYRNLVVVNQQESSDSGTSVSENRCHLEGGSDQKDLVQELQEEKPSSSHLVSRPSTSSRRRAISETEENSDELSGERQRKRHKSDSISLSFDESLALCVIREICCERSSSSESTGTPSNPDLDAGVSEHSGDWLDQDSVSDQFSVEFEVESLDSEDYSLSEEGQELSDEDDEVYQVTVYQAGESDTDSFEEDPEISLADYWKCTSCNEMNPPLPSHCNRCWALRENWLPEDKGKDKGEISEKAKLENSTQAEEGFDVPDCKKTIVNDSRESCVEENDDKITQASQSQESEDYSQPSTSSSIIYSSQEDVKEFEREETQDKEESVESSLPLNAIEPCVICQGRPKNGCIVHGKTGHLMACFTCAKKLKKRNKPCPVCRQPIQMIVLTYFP
HIF-2a inh conf = HIF-2a reporter inhibitor retest, confirmation, luminescence, 786-0 RCC cells; shares compounds with HIF-2a inh; HIF-2a luciferase reporter luminescence, overnight; inhibition, % at 18.8 µM; 1,800 compounds, 56% hits;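 active = mean inhibition across four replicates of at least 40 percent at the single tested concentration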
HIF-1a counter = HIF-1a luciferase reporter signal reduction – MiaPaCa-2 cells, single concentration, counter-screen for HIF-2a inhibitor project, confirmation; shares compounds with HIF-2a inh; MiaPaCa-2 HIF-1a luciferase reporter, desferoxamine, overnight; inhibition, % at 18.8 µM; 1,800 compounds, 72% hits; AID 651589, 2012;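 active = mean inhibition of the reporter signal across four replicates at the single tested dose of 50% or more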
Large screens that a line does not name were inactive (follow-up assays come after a bar, where shown). Only some compounds are listed: those with a hit (about 4% of all), similar ones and a draw of the others.

COc1ccc(C)cc1NC(=O)C1CCN(C(=O)c2ccc(C(C)(C)C)cc2)CC1	none
CC(C)n1nnnc1C1c2ccccc2C(=O)N1C1CC1 (centres undefined)	none (no result: CF NFkB block, Peg3 prom inh, KKLEB tox)
O=C1NC2c3c(I)sc(I)c3C(=O)C2O1 (centres undefined)	Peg3 prom inh 105.9, HIF-2a inh 52.6 | HIF-2a inh conf inactive | HIF-1a counter inactive
O=C(COC(=O)c1cncc(Br)c1)Nc1ccc(F)c(F)c1F	none
CCOc1ccc(-c2noc(CCC(=O)O)n2)cc1	TWEAK-Fn14 inh 70.7, HIF-2a inh 75.5 | HIF-2a inh conf 80.9 | HIF-1a counter 69.3
COc1ccc(C=C2C=C(C(C)(C)C)C(=O)C(C(C)(C)C)=C2)cc1OC	Peg3 prom inh 105, HIF-2a inh 82 | HIF-2a inh conf 65 | HIF-1a counter 103
COc1ccc(CNS(=O)(=O)c2ccc(Br)s2)cc1	none
O=C(NC(=C(Cl)Cl)S(=O)(=O)c1ccc(Cl)cc1)c1ccccc1	TWEAK-Fn14 inh 96, Peg3 prom inh 61, HIF-2a inh 62 | HIF-2a inh conf inactive | HIF-1a counter 103
O=[N+]([O-])c1ccc(S(=O)(=O)CC(CN2CCCCC2)N2CCCCC2)cc1 (centres undefined)	CF NFkB block 81, Peg3 prom inh 108 | Mdm2-MdmX confirm 103
O=C1C(=C(I)I)c2ccccc2-c2ccccc21	TWEAK-Fn14 inh 104.2, CF NFkB block 81.5, TROY signal inh 63.8, Peg3 prom inh 104.5, KKLEB tox -99.6, HIF-2a inh 92.9 | HIF-2a inh conf 95.6 | HIF-1a counter 102.8
COc1ccc(S(=O)(=O)N2CCCC2CNC(=O)C(=O)Nc2ccc(C)cc2)cc1 (centres undefined)	none
Cc1ccc(-n2nc3c(N4CCC(C(=O)NCCc5ccccc5C)CC4)nnc(C)c3c2C)cc1	Peg3 prom inh 58.3, HIF-2a inh 49.2 | HIF-2a inh conf inactive | HIF-1a counter inactive
O=C(O)COc1ccc2occ(C(=O)c3ccccc3)c2c1	none
O=C(Nc1ccccc1Cl)C1CCCN(S(=O)(=O)c2cccc3cccnc23)C1 (centres undefined)	none
CCOC(=O)[C@]12CCC=C1N(Cc1cccc3ccccc13)C(=O)[C@H](CC(=O)NCC13CC4CC(CC(C4)C1)C3)C2	none (no result: CF NFkB block, Peg3 prom inh, KKLEB tox)
Cc1cc(/C=C2/C(=N)N3C(c4ccccc4)=CSC3=NC2=O)c(C)n1-c1ccccc1	none
Cc1cc(C(=O)CCl)c(C)n1CCc1ccc(Cl)cc1	Peg3 prom inh 98, HIF-2a inh 48 | HIF-2a inh conf 49 | HIF-1a counter 105
O=C(CCCN1C(=O)/C(=C/c2cccs2)SC1=S)Nc1cccc(C(=O)O)c1	none
COc1ccc(-c2oc(NC(=O)CSc3ncn[nH]3)c(C#N)c2-c2ccc(OC)cc2)cc1	none
O=C(O)CC(Sc1n[nH]c(=S)s1)C(=O)O (centres undefined)	none
CC(=O)NC(=C(Cl)Cl)S(=O)(=O)c1ccccc1	none
Cc1cc(S(=O)(=O)NCc2ccncc2)c(C)cc1Br	none
O=C(NCCNC(=O)c1ccco1)c1ccc(F)cc1	none
C=C(C(=O)c1ccccc1)C(CC(=O)c1ccccc1)c1ccccc1 (centres undefined)	TWEAK-Fn14 inh 71.4, CF NFkB block 52.2, Peg3 prom inh 99.5, KKLEB tox -54.6, HIF-2a inh 94.7 | Mdm2-MdmX confirm 102.5 | HIF-2a inh conf 56.6 | HIF-1a counter 102.6
Cc1cccc(CS(=O)(=O)c2ncc(Cl)c(C(=O)Nc3c(C)cccc3C)n2)c1	TWEAK-Fn14 inh 90, CF NFkB block 98, TROY signal inh 67, Peg3 prom inh 103, KKLEB tox -66, HIF-2a inh 47 | Mdm2-MdmX confirm 103 | HIF-2a inh conf 68 | HIF-1a counter 90
CN(C)c1ccc(-n2cccc2/C=C/[N+](=O)[O-])cc1	TWEAK-Fn14 inh 60.4, Peg3 prom inh 93.8, HIF-2a inh 91.4 | HIF-2a inh conf 89.2 | HIF-1a counter 105.9
CCCCCN=C(N)N/N=C/c1c[nH]c2ccc(OC)cc12	Peg3 prom inh 94.8, HIF-2a inh 97.6 | HIF-2a inh conf inactive | HIF-1a counter 100.1
Cc1nc(SCc2cccc(C(=O)O)c2)nc2c1CCCC2	HIF-2a inh 86.1 | HIF-2a inh conf 83.5 | HIF-1a counter inactive
O=C(C=C=Nc1ccccc1)C(=O)N=C=Cc1ccccc1	TWEAK-Fn14 inh 86, CF NFkB block 92, TROY signal inh 51, Peg3 prom inh 102, HIF-2a inh 75 | HIF-2a inh conf 53 | HIF-1a counter 101
CCN(CC)CCNC(=O)c1cn(CC)c2cc(N3CCN(C)CC3)c(F)cc2c1=O	none
CCCc1nnc(NC(=O)c2nc(S(=O)(=O)Cc3cccc(C)c3)ncc2Cl)s1	TWEAK-Fn14 inh 93, CF NFkB block 94, TROY signal inh 57, Peg3 prom inh 109, KKLEB tox -90, HIF-2a inh 69 | HIF-2a inh conf inactive | HIF-1a counter 106
COc1cc(/C=C2\COC/C(=C\c3ccc(O)c(OC)c3)C2=O)ccc1O	CF NFkB block 91.0, Peg3 prom inh 100.6, HIF-2a inh 93.1 | Mdm2-MdmX confirm 102.7
O=C(/C=C/[C@H]1O[C@@H](n2cnc3c(NC(=O)c4ccccc4)ncnc32)[C@H](O)[C@@H]1O)NCCc1ccc(F)cc1	none
CCOc1ccc(-n2cnc3scc(-c4ccc(OC)c(OC)c4)c3c2=O)cc1	HIF-2a inh 41.0 | HIF-2a inh conf inactive | HIF-1a counter inactive
C[C@@H]1CN([C@H](C)CO)C(=O)CCCn2nncc2CO[C@H]1CN(C)S(=O)(=O)c1cccc(C#N)c1	none
CCN(CC(=O)Nc1ccc(NC(C)=O)cc1)C(=O)C1(c2ccc(Cl)cc2)CCC1	HIF-2a inh 50.9 | HIF-2a inh conf inactive | HIF-1a counter inactive
O=C(Cc1ccccc1)NS(=O)(=O)c1ccccc1	none
